40 molecules from PubChem BioAssay (EPA / NIEHS) can be followed below.

Activity calls are given as the source filed them. How the source made its calls: active means hit-call score of the fitted dose curve at least 0.9, where 1 is the maximum; inactive means score below 0.9.

This assay can be described thus: ATG_E_Box_CIS: Attagene CIS-FACTORIAL HepG2 Assay for human Enhancer Box (E-box) (AID 2282936). The note with it: HepG2 E-box cis-reporter transcription, actives raise or lower the signal. On the procedure: ATG_CIS is a cell-based, multiplexed-readout assay that uses HepG2, a human liver cell line, with measurements taken at 24 hours after chemical dosing in a 24-well plate.ATG_E_Box_CIS is one of 52 assay component(s) measured or calculated from the ATG_CIS assay. It is designed to make measurements of mRNA induction, a form of inducible reporter, as detected with fluorescence intensity signals by Reverse transcription polymerase chain reaction (RT-PCR) and Capillary electrophoresis technology.Data from the assay component ATG_E_Box_CIS was analyzed into 1 assay endpoint. This assay endpoint, ATG_E_Box_CIS, was analyzed with bidirectional fitting relative to DMSO as the negative control and baseline of activity. Using a type of inducible reporter, measures of mRNA for gain or loss-of-signal activity can be used to understand the reporter gene at the transcription factor-level as they relate to the gene USF1. Furthermore, this assay endpoint can be referred to as a primary readout, because this assay has produced multiple assay endpoints where this one serves a reporter gene function. To generalize the intended target to other relatable targets, this assay endpoint is annotated to the dna binding intended target family, where the subfamily is basic helix-loop-helix protein.
Human liver HepG2 cells are transiently transfected with multiple reporter transcription units (MRTUs) in 6-well plates using FuGene 6 reagent (Roche; 3 ml FuGene/1 mg DNA). The MRTU constructs are regulated by a cis-regulating element (promoter). […] A major difference between the CIS and TRANS system is that in CIS activities of endogenous TFs are measured, whereas the TRANS assay evaluates changes in activities of exogenous, chimeric NR-Gal4 proteins. […] At the end of 24 hour incubation, total RNA was isolated using TriZol reagent (Invitrogen). The isolated RNA is then reverse-transcribed using oligo(dT) primer and Mo-MLV reverse transcriptase (Invitrogen) with DNAse I (Ambion) treatment for 30 min. The one-tenth of the produced cDNA was amplified by PCR using Taq DNA polymerase (Invitrogen) and two reporter sequence-specific primers. The PCR products were fluorescently labeled by primer extension with 6-arboxyfluorescein (6-FAM) 5'-labeled reporter sequence-specific primer (2 min at 95 C, 20 s at 68 C and 10 min at 72 C) and these products were digested with 5U of HpaI (New England Biolabs) for 2h at 37 C. The fragments were purified using Qiaquick PCR columns (Qiagen), analyzed on an ABI 3130xL genetic analyzer (Applied Biosystems) with peak positions identified by using a set of X-rhodamine (ROX)-labeled MapMarker1000 molecular weight standards (BioVentures). The raw capillary electrophoresis data was processed using Attagraph software (Attagene).
As for `COC(Cc1ccccc1)OC`, the result was inactive. On the same count and under the same terms, next, `CCN1CCCC1=O`: “inactive”. Still for that read-out and setting: next, `CC(C=O)c1ccccc1` (stereo not given): “inactive”. For `CC1(C)CC(O)CC(C)(C)N1[O]`, the result was inactive.

With `CCOC(=O)c1ccccc1C`, the outcome was inactive. With `CC(C)[N+](C)(CCOC(=O)C1c2ccccc2Oc2ccccc21)C(C)C`, the result was inactive. With `CCCCCC1=CCCC1=O`, the outcome was inactive.

In the case of `c1ccc(Nc2cccc3ccccc23)cc1`, the outcome was inactive. The same measure, in the same setting: next, `C=Cc1cccc(C)c1`: “inactive”.

With `CCC(=O)C1CC(C(C)C)CC=C1C` (stereo not given), the outcome was inactive. Take `CCCCC(CC)COS(=O)(=O)O` (stereo not given): the outcome was inactive. In the case of `CC(C)=CCl`, the outcome was inactive. Same read-out and setting: next, `N#Cc1ccc(C(c2ccc(C#N)cc2)n2cncn2)cc1`: “inactive”; `c1ccc2cnccc2c1`: “inactive”. Still for that read-out and setting: next, `C=C(C)C1CC=C(C)CC1` (stereo not given): “inactive”; `Cc1ccc([N+](=O)[O-])cc1N`: “inactive”; `CO[Si](CCCS)(OC)OC`: “inactive”. The same measure, in the same setting: the result for `CC(C)c1cccc(C(C)C)c1N` reads “inactive”; that for `O=C(Oc1ccccc1)c1ccccc1O`, “inactive”; that for `C1CNCCN1`, “inactive”. On to `CCCCC(C=O)CC` (stereo not given), for which the outcome was inactive. As to `CCCCC(=O)O`, the outcome was inactive. On to `CCC[Si](OC)(OC)OC`, for which the result was inactive. On the same count and under the same terms, next, `Oc1ccccc1Cc1ccccc1O`: “inactive”; `Nc1ccc(C(=O)O)cc1`: “inactive”; `C[Si](C)(C)N[Si](C)(C)C`: “inactive”. On the same count and under the same terms, the result for `CC(=O)OC1CCCCC1C(C)(C)C` (stereo not given) reads “inactive”.

In general, AC50 refers to the concentration giving half of the maximal activity seen. For the molecule `CC/C=C\C/C=C\C/C=C\CCCCCCCC(=O)OC`, the AC50 was 134 µM (active). For the molecule `CC(C)CCOCc1ccccc1`, the result was inactive. Same read-out and setting: next, `CCCC1CCCC(=O)O1` (stereo not given): “inactive”; `NNS(=O)(=O)c1ccc(Oc2ccc(S(=O)(=O)NN)cc2)cc1`: “inactive”; `CC(C)(C)NC(=O)[C@H]1CC[C@H]2[C@@H]3CC[C@H]4NC(=O)C=C[C@]4(C)[C@H]3CC[C@]12C`: “inactive”.

Turning to `CC1=CC(C)C(C=O)CC1` (stereo not given), the result was inactive. Still for that read-out and setting: next, `CCOC(=O)CC(=O)c1ccccc1`: “inactive”; `O=S(=O)(O)c1ccc(N=Nc2c(O)ccc3ccccc23)cc1`: “inactive”; `CCCCNC(=S)NCCCC`: “inactive”. As to `CCCCOC(=O)CCC(C)=O`, the result was inactive.

On to `CCC(C)c1ccccc1` (stereo not given), for which the outcome was inactive. The same measure, in the same setting: next, `O=C1CCCN1C1CCCCC1`: “inactive”; `COC(=O)c1ccccc1C`: “inactive”.
